# Values without a mark were called inactive. Inconclusive results are not listed. Where a call stands in place of a potency, no number is given. Activity calls are given as the source filed them. Unless noted, calls come from the whole dose curve; as a rule, active = well fitted curve in the direction sought with a large enough effect; inconclusive = small, poorly fitted or top-dose-only effect, or another doubt; inactive = no such curve, though single readings can be large; an effect the other way counts as inactive or inconclusive.
# Columns and labels:
# [1] = target: T1, Hexokinase-4 (Homo sapiens) + Glucokinase regulatory protein (Homo sapiens) (UniProt P35557+Q14397); assay: qHTS assay for inhibitors of recombinant human GCK-GKRP interaction: Diaphorase-coupled assay (AID 743205)
# Procedure, shortened: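 GST-GCK (10 nM) with FLAG-GKRP (10 nM), 5 mM glucose and 0.4 mM ATP in pH 7.6 Hepes; compounds preincubated 20 min with substrate. G6PDH/diaphorase coupling converts resazurin to resorufin, read kinetically (ex 525/em 590 nm) for 30 min.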
# [2] = target: T1, Hexokinase-4 (Homo sapiens) + Glucokinase regulatory protein (Homo sapiens); assay: qHTS assay for inhibitors of recombinant human GCK-GKRP interaction: ADP-Glo assay (AID 743206)
# Procedure, shortened: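 GST-GCK and FLAG-GKRP (15 nM each in the dispensed mix, with 2 uM S6P) react with 0.4 mM ATP and 5 mM glucose (final) in Hepes pH 7.6 for 60 min at room temperature. ADP is measured by ADP-Glo luminescence.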
# [3] = target: T1, Hexokinase-4 (Homo sapiens) + Glucokinase regulatory protein (Homo sapiens); assay: qHTS assay for inhibitors of recombinant human GCK-GKRP interaction: HTRF assay (AID 743207)
# Procedure, shortened: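 GST-GCK and FLAG-GKRP (5 nM each) were combined with 2 uM S6P in pH 7.1 Hepes/MgCl2/KCl/DTT buffer, then compound and anti-FLAG XL665/anti-GST K antibodies were added. After 60 min at room temperature, HTRF 665/615 nm emission was read.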
# [4] = qHTS Assay for Identifying Gametocytocidal Compounds (AID 743244); note: potency is the fitted concentration of half-maximal effect;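 for max response: actives lower the fluorescent signal which means gametocytes are killed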; settings: P. falciparum 3D7 stage III-V gametocytes, alamarBlue, 72 h; max response: hits give low values
# Procedure, shortened: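 P. falciparum 3D7 stage III–V gametocytes (20,000 cells/well) were exposed to compounds for 72 h at 37 °C, 5% CO2. AlamarBlue was then added for 24 h; decreased resorufin fluorescence (Ex 525/Em 598 nm) indicated loss of viability.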
# [5] = qHTS assay for measurement of the activity of small molecule inhibitors on Zika virus induced Caspase-3 activity in human iPSC derived neural progenitor cells (hNPCs) (AID 1224857); note: nearly all actives have a fitted effect of over 65% in size
# Procedure, shortened: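 hNPCs seeded 350 cells/well, cultured 16–20 h; compounds added 1 h before ZIKV (2 FFU/cell), 37 C 6 h. Caspase-Glo 3/7 luminescence after 30 min RT; % inhibition from induction scaled to uninfected (0%) and infected (100%) wells.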
# [6] = qHTS assay for measurement of the activity of small molecule inhibitors on Zika virus induced Caspase-3 activity in human astrocytoma cells (AID 1224859)
# Procedure, shortened: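 Luminescence read-out (Caspase-Glo 3/7, 30 min RT) of caspase activity in SNB-19 cells infected 6 h with ZIKV, 2 FFU/cell, after 1 h compound pretreatment; % inhibition from induction normalised to uninfected (0%) and infected (100%) wells.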
# [7] = Natriuretic polypeptide receptor (hNpr1) antagonism - Pilot counterscreen GloSensor control cell line (AID 1347045; calls by dose curve; note: potency is the fitted concentration of half-maximal effect)
# Procedure, shortened: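 This counterscreen uses HEK293 cells expressing the GIP/pGS-40F cGMP biosensor. Compound-treated cells are challenged with 50 uM sodium nitroprusside, and the luciferase signal is compared before and after stimulation.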
# [8] = target: Atrial natriuretic peptide receptor 1 (Homo sapiens) (UniProt P16066); assay: Natriuretic polypeptide receptor (hNpr1) antagonism - Pilot screen (AID 1347049; calls by dose curve;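 note: agonist-evoked cGMP luminescence read 20 min after hNppA addition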; note: potency is the fitted concentration of half-maximal effect)
# Procedure, shortened: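 HEK293 cells co-expressing hNpr1 and the GloSensor pGS-40F cGMP luciferase sensor were preloaded with 2% GloSensor reagent for 2 h. Compounds were added for 30 min at room temperature, then cells were stimulated with 0.1 nM hNppA for 20 min before luminescence readout.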
# [9] = target: Atrial natriuretic peptide receptor 2 (Homo sapiens) (UniProt P20594); assay: Natriuretic polypeptide receptor (hNpr2) antagonism - Pilot subtype selectivity assay (AID 1347050; calls by dose curve; note: potency is the fitted concentration of half-maximal effect)
# Procedure, shortened: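 cGMP-sensor HEK293/hNpr2 cells; 2% GloSensor reagent 2 h RT; compounds 30 min; baseline luminescence read; 1 nM hNppC agonist 20 min RT; final luminescence read by CCD camera. Antagonism = reduced post-agonist signal.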
# Chain of Atrial natriuretic peptide receptor 2 (Homo sapiens) (P20594 whole entry, looked up): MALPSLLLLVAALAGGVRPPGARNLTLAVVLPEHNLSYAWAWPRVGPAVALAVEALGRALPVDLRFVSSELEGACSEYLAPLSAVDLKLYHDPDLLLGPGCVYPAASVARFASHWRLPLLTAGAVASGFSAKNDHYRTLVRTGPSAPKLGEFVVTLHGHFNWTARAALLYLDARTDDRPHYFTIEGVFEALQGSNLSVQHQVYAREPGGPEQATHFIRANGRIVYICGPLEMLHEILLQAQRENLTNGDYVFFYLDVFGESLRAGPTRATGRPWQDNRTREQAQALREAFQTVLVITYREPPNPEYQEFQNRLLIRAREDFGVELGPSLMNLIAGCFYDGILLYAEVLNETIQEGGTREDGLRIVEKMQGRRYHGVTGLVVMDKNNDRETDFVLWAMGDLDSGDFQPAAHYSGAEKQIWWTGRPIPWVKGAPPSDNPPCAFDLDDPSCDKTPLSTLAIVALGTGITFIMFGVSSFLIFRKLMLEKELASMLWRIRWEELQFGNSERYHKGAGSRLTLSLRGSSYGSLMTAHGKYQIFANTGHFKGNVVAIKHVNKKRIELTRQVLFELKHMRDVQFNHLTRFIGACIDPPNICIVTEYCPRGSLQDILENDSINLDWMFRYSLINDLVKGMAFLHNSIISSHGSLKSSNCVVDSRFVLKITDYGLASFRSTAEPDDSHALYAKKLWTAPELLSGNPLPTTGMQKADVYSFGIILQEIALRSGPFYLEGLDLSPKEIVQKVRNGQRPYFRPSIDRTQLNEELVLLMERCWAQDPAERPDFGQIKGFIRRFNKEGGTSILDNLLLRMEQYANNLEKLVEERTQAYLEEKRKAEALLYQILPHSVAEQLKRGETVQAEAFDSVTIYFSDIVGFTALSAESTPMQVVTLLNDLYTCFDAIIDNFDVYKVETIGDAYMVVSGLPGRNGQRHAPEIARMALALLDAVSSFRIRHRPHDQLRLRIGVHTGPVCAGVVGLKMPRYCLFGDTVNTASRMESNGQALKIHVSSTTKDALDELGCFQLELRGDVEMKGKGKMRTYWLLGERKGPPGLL
# Chain of Atrial natriuretic peptide receptor 1 (Homo sapiens) (P16066 whole entry, looked up): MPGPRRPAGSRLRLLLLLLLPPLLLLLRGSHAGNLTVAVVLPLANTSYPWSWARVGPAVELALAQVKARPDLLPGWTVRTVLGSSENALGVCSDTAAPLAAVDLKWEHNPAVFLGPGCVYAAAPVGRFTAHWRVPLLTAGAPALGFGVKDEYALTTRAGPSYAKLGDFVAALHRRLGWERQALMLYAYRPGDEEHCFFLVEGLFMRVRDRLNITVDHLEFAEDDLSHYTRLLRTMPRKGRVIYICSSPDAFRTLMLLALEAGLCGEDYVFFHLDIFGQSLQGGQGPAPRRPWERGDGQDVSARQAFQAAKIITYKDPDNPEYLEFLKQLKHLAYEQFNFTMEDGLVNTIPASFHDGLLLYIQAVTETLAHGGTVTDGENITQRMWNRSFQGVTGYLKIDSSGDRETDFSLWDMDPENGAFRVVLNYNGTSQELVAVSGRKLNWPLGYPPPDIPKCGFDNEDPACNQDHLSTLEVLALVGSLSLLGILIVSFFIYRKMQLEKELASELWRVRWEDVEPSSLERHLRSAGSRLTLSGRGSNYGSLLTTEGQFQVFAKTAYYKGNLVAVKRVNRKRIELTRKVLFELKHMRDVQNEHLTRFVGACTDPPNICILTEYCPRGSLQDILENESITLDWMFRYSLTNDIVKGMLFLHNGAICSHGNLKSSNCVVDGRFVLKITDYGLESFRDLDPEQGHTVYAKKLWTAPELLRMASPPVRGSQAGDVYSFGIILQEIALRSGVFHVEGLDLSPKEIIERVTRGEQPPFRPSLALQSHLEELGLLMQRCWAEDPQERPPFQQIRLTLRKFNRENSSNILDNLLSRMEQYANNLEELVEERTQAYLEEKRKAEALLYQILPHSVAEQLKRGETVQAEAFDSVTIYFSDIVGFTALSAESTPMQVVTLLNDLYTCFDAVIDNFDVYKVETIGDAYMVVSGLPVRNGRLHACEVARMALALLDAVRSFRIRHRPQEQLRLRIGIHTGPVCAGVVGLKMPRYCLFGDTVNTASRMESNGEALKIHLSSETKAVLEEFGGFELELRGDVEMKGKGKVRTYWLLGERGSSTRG
# T1 sequence (P35557 whole entry, looked up): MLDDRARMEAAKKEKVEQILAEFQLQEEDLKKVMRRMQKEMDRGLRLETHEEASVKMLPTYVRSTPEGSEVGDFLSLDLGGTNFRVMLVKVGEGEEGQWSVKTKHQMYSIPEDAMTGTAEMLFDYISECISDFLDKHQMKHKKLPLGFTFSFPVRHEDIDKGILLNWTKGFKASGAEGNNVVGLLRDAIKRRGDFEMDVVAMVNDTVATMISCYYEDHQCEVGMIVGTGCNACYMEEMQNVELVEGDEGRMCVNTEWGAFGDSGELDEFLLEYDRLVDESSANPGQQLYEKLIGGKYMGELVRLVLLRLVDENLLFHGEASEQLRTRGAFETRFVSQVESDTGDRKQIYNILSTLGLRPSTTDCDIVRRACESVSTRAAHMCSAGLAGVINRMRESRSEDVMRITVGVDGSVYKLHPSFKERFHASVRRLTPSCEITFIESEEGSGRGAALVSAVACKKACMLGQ
# T1 sequence (Q14397 whole entry, looked up): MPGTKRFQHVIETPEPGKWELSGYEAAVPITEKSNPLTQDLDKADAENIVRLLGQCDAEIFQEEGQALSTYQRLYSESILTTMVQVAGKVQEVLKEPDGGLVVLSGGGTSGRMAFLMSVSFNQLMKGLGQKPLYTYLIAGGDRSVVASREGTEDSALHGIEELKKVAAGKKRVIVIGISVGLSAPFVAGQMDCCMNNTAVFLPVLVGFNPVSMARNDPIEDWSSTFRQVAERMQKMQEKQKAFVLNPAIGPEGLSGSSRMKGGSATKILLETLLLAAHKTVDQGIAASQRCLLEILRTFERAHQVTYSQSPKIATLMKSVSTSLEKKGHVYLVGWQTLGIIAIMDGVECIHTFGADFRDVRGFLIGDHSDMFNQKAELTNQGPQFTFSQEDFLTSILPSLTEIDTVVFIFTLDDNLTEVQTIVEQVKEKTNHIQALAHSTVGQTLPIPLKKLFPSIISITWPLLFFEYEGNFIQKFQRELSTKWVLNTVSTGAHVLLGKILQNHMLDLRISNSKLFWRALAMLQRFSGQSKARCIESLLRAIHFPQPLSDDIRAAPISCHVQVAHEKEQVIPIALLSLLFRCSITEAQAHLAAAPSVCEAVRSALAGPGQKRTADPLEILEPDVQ
SMILES,Potency [1],Potency [2],Potency [3],max response [4] [%],Potency [5],Potency [6],Potency [7],Potency [8],Potency [9],Potency [4]
CNC(=O)c1cc2c(cn1)[nH]c1ccccc12,inactive,inactive,inactive,10.2,inactive,inactive,inactive,inactive,inactive,–
O=C(O)c1ccccc1Nc1cccc(OCc2ccc3ccccc3n2)c1,inactive,inactive,inactive,1.28,inactive,inactive,inactive,inactive,inactive,–
C=CCn1c(=O)c2c(nc(-c3ccc(S(=O)(=O)O)cc3)n2C)n(C)c1=O,inactive,inactive,inactive,2.53,inactive,inactive,inactive,inactive,inactive,–
Nc1nc2c(cnn2CCc2ccccc2)c2nc(-c3ccco3)nn12,inactive,inactive,inactive,-5.77,inactive,inactive,inactive,inactive,inactive,–
COc1cc(C(O)C(=O)O)ccc1O (stereo not drawn),inactive,inactive,inactive,20.3,inactive,inactive,inactive,inactive,inactive,–
Oc1cc(O)c2c(c1)O[C@H](c1ccc(O)c(O)c1)[C@@H](O)C2,inactive,inactive,inactive,-4.64,inactive,inactive,inactive,inactive,inactive,–
Brc1c(Br)c(Br)c2[nH]cnc2c1Br,inactive,inactive,inactive,7.09,inactive,inactive,inactive,inactive,inactive,–
CCSC(=N)N,inactive,inactive,inactive,12.9,inactive,inactive,inactive,inactive,inactive,–
NCC(O)(CS(=O)(=O)O)c1ccc(Cl)cc1 (stereo not drawn),inactive,inactive,inactive,-5.75,inactive,inactive,inactive,inactive,inactive,–
CC(=O)[C@H]1CCC2C3CC=C4C[C@@H](OS(=O)(=O)O)CC[C@]4(C)C3CC[C@@]21C (stereo partly drawn),inactive,inactive,inactive,21.2,inactive,inactive,inactive,inactive,inactive,–
COc1cc(/C=C(\C#N)C(=O)c2ccc(O)c(O)c2)cc(I)c1O,inactive,inactive,inactive,9.56,inactive,inactive,inactive,inactive,inactive,–
O=c1[nH]c2cc(Cl)ccc2c(O)c1-c1ccc(Oc2ccccc2)cc1,inactive,inactive,inactive,17.9,inactive,inactive,inactive,inactive,inactive,–
CCCCCCCCCCC/C=C\C(C)(C)/C=C\CCCC(=O)O,inactive,inactive,inactive,11.6,inactive,inactive,inactive,inactive,inactive,–
CN1Cc2sccc2C(c2ccc(O)c(O)c2)C1 (stereo not drawn),inactive,inactive,inactive,–,inactive,inactive,inactive,inactive,inactive,891 nM (active)
N#Cc1cc2nc(O)c(O)nc2cc1[N+](=O)[O-],inactive,inactive,inactive,15.6,inactive,inactive,inactive,inactive,inactive,–
N[C@@H](CCC(=O)N[C@H](CSN=O)C(=O)NCC(=O)O)C(=O)O,inactive,inactive,inactive,16.7,inactive,inactive,inactive,inactive,inactive,–
CC(C)C[C@H](NC(=O)C1OC1C(=O)O)C(=O)NCCCCN=C(N)N (stereo partly drawn),inactive,inactive,inactive,-4.29,inactive,inactive,inactive,inactive,inactive,–
Cc1cccc(C(=O)NCN2CCN(c3ccccc3C#N)CC2)c1,inactive,inactive,inactive,20.6,inactive,inactive,inactive,inactive,inactive,–
C=CC1(C)CC(=O)C2(O)C(C)(O1)C(OC(C)=O)C(O)C1C(C)(C)CCC(O)C12C (stereo not drawn),inactive,inactive,inactive,15.4,inactive,inactive,inactive,inactive,inactive,–

SMILES,Potency [1],Potency [2],Potency [3],max response [4] [%],Potency [5],Potency [6],Potency [7],Potency [8],Potency [9],Potency [4]
Nc1nc2ccc(Cl)cc2c2nc(-c3ccco3)nn12,inactive,inactive,inactive,-3.79,inactive,inactive,inactive,inactive,inactive,–
N#CC(C#N)=C(N)/C(C#N)=C/c1ccc(O)cc1,inactive,inactive,inactive,11.4,inactive,inactive,inactive,inactive,inactive,–
COc1ccc2c(c1)c(CC(=O)O)c(C)n2C(=O)c1ccccc1,inactive,inactive,inactive,11.3,inactive,inactive,inactive,inactive,inactive,–
CC(C)(C)c1cc(/C=C(\C#N)C(N)=S)cc(C(C)(C)C)c1O,inactive,inactive,inactive,6.59,inactive,inactive,1170 nM (active),3380 nM (active),4650 nM (active),–
CC(N)=NCCCC[C@@H](N)C(=O)O,inactive,inactive,inactive,25.1,inactive,inactive,inactive,inactive,inactive,–
Cn1c(=O)[nH]c2ncn(C)c2c1=O,inactive,inactive,inactive,2.01,inactive,inactive,inactive,inactive,inactive,–
CC(=O)N[C@@H](Cc1c[nH]c2ccccc12)C(=O)OCc1cc(C(F)(F)F)cc(C(F)(F)F)c1,inactive,inactive,inactive,12,inactive,inactive,inactive,inactive,inactive,–
CC(C)NC[C@H](O)COc1ccc(CC(N)=O)cc1,inactive,inactive,inactive,5.76,inactive,inactive,inactive,inactive,inactive,–
CN[C@H](CC(=O)O)C(=O)O,inactive,inactive,inactive,19.8,inactive,inactive,inactive,inactive,inactive,–
c1ccc2c(c1)CCC[C@H]2Nc1nc2ccccc2[nH]1,inactive,inactive,inactive,12.6,inactive,inactive,inactive,inactive,inactive,–
c1ccc(C(NCc2cccnc2)(c2ccccc2)c2ccccc2)cc1,inactive,inactive,inactive,16.7,inactive,inactive,inactive,inactive,inactive,–
c1ccc2nc(C3=NCCN3)ccc2c1,inactive,inactive,inactive,12,inactive,inactive,inactive,inactive,inactive,–
N=C(N)c1ccc(OCCCCCOc2ccc(C(=N)N)cc2)cc1 (tested in a mixture with another compound),inactive,inactive,inactive,–,inactive,inactive,inactive,inactive,inactive,562 nM (active)
CN(CC[C@@H](Oc1ccc(C(F)(F)F)cc1)c1ccccc1)CC(=O)O,inactive,inactive,inactive,25.4,inactive,inactive,inactive,inactive,inactive,–
O=C(O)C1CCCNC1 (stereo not drawn),inactive,inactive,inactive,20.9,inactive,inactive,inactive,inactive,inactive,–
COc1ccc(-c2ccc(N)[n+](CCCC(=O)O)n2)cc1,inactive,inactive,inactive,23.8,inactive,inactive,inactive,inactive,inactive,–
[Li+],inactive,inactive,inactive,24.7,inactive,inactive,inactive,inactive,inactive,–
C=CC[C@H](N)C(=O)O,inactive,inactive,inactive,18.7,inactive,inactive,inactive,inactive,inactive,–

# Source: PubChem BioAssay (NCATS)
